Cycloheximide cs – counter-screen hit for Shiga toxin inhibitors, cycloheximide; hit rate 12% among 300,000; max response, %; cell reporter, cycloheximide protein synthesis inhibition counterscreen; in the data active means max response mostly above about 13%, no sharp cut-off; inactive means mostly below about 14%; further: read at 38.3 µM for the half of the compounds with a filed dose; 0% is about no effect
Shiga inhibitor – Shiga toxin inhibition. Vero cells, Shiga toxin protein synthesis inhibition reporter. inhibition, % at 38.7 µM. hit rate 9.2% among 290,000; in the data active means inhibition mostly above about 28%, no sharp cut-off; inactive means mostly below about 43%; further: 0% is about no effect
SARS PLP yeast – blocks SARS-CoV papain-like protease in a yeast assay. S. cerevisiae expressing SARS-CoV PLpro, growth rescue. Potency, µM (titrated, usually from 32.9 µM), inactives show at the top dose activity, positive = growth rescue, hits mostly activators. hit rate 0.19% among 330,000. AID 485353; further: potency means the concentration at half of the fitted maximal effect; 0% is about no effect; nearly all actives have a fitted effect of over 55% in size
NS1 inh – inhibitors of influenza NS1 protein function; Potency, µM (top dose mostly 46.1 µM), for the others: at the highest dose activity, positive = more growth; hit rate 0.4% among 270,000; AID 2326; further: potency means the concentration at half of the fitted maximal effect; actives are rising curves; nearly all actives have a fitted effect of over 50% in size
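OD600 was taken as the measure of yeast growth restored by compound in an NS1-expressing S. cerevisiae strain. Cells had been washed out of glucose medium and diluted 1:100 into galactose -URA medium, pH 6.0.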
Starred values were filed as active, the others as inactive; ? = inconclusive; nt = no result given; + = active, no number; ! = not active in a repeat; [ ] = dose if it differs, or a comment. In the library only some 12% were active in any assay of this set; here they are far more common. Unless noted, the call rests on the fitted dose curve.

SMILES	Cycloheximide cs	Shiga inhibitor	SARS PLP yeast	NS1 inh
CCOc1ccc(OCc2ccc(C(=O)N3CCCC(C)C3)cc2)cc1 (centres undefined)	41.1*	101.5*	-1.5%	nt
Cc1ccc(NC(=O)C2CCCN(C(=O)c3ccc(Cl)cc3)C2)cc1 (centres undefined)	47.7	69.7*	-0.6%	nt
CCCCCC(=O)c1ccc(O)cc1O	32.1*	49.4*	-16.8%	nt
O=c1c2cc(-c3ccccc3)sc2ncn1-n1cccc1	39.3*	79.4*	1.8%	1.7%
O=C(/C=C/c1ccccc1)NC1CC2CCC1C2 (centres undefined)	44.8*	106.1*	-49.9%	1.6%
COc1ccc(-n2c(COc3ccc4ccccc4c3)nnc2SCC(=O)NCc2ccco2)cc1	31.0	58.2	-2.9%	26.2%
O=C(O)COc1ccccc1C(Nc1cccnc1)c1cc(Cl)c2cccnc2c1O (centres undefined)	-3.2	17.6	?	nt
Cc1nn(-c2ccccc2)c(Cl)c1/C=N/Nc1nnc(C)c(=O)[nH]1	-3.5	8.2	0.7%	2.1%
Nc1ccc(C(=O)Nc2nccs2)cc1	33.2*	125.3*	0.7%	-0.1%
Cc1cccc(N2C(=O)NC(=O)/C(=C\C=C\c3ccco3)C2=O)c1	20.2*	41.9	-1.5%	-1.2%
CC(=O)c1ccccc1C(=O)N1CCC(n2nccc2NC(=O)C2CC2)CC1	0.5	-7.8	?	4.3%
CC(C)C1=NOC(C(=O)N2CCC(N3CCC(C(=O)N4CCOCC4)CC3)CC2)C1 (centres undefined)	-1.2	-2.0	0.0%	3.3%
O=C(NNC(=S)NC1CCCCC1)c1ccccc1O	15.8*	62.1*	?	nt
N#Cc1ccc2c(c1)C[C@]1(c3ccsc3)Oc3c(c(=O)oc4ccccc34)C2O1	24.0*	+	-4.4%[6.58 µM]	18.7%
Cc1ccccc1N1CCN(C2CCCN(C(=O)CCN3CCCCC3=O)C2)CC1 (centres undefined)	-4.2	-2.2	0.9%	2.0%
CCOC(=O)C(NC(=O)CC)(Nc1ccc(S(N)(=O)=O)cc1)C(F)(F)F (centres undefined)	-0.5	10.5	-0.4%	-3.7%
CCc1ccc(/C=C2/C(=O)NC(=O)N2C(C)=O)cc1	37.5*	24.4	1.5%	2.6%
CCOC(=O)NC1(NC(C)C)Oc2ccccc2O1	10.1	48.5	3.6%	1.0%
O=C(CCN1CCc2ccccc2C(c2ccccc2)C1)c1ccc2c(c1)OCCO2 (centres undefined)	19.0*	25.0	-25.9%	-48.9%
NCCNc1ccc(C(=O)N2c3ccccc3Sc3ccccc32)cc1[N+](=O)[O-]	-5.8	-6.7	2.0%	?
CCCOc1ccc(/C=C/C(=O)N2CCOCC2)cc1	56.3*	61.2*	-2.4%	-0.6%
Cc1cc(N/C=C/C(=O)c2cccs2)ccc1F	29.4*	96.6*	0.3%	nt
CC(=O)c1ccc(NC(=O)Nc2cccc3ccccc23)cc1	26.8*	11.9	-3.0%	1.8%
COc1c(CC=C(C)C)cc(C2CC(=O)c3c(O)cc(O)cc3O2)cc1CC=C(C)C (centres undefined)	+	19.1	-3.5%	12.2%
O=C(Nc1ccccc1Br)c1ccc2nccnc2c1	35.3	46.3*	-1.1%	-9.9%
SMILES	Cycloheximide cs	Shiga inhibitor	SARS PLP yeast	NS1 inh
COC(=O)c1cccc(NC(=O)CN2CCc3ccccc3C2)c1	-1.2	1.8	10.8%	-4.2%
COc1ccccc1OCc1ccc(C(=O)Nc2ccccc2F)cc1	6.7*	47.3*	10.5%	3.6%
CC(=O)SCC(=O)N=c1sc2cc(F)ccc2n1C	-2.4	1.6	nt	2.0%
Cc1c(-c2nc(N)nc(Nc3ccccc3F)n2)oc2ccccc12	57.1*	186.8*	-23.0%	-32.4%
O=C(Nc1cccc(Oc2ccc(C(=O)O)c(C(=O)O)c2)c1)c1ccc(-c2ccccc2)cc1	-0.8	-4.3	-1.2%	12.9%
CC(=O)c1sc(N/N=C/c2cccc(O)c2)nc1C	39.6*	49.8*	0.7%	-3.8%
O=C(Nc1cccc(Cl)c1)ON=C1c2ccccc2-c2ccccc21	24.1	41.3	-31.9%	-112.4%
Cc1ccc(Nc2nc(N)c3ccccc3n2)cc1C	20.3*	36.7*	-8.7%	2.1%
Cc1onc(-c2ccccc2)c1-c1ccnc(N)n1	-1.1	-5.3	0.3%	-7.4%
Cc1nc(C)c(-c2csc(NCc3ccco3)n2)s1	30.1*	159.5	-17.7%	-18.2%
O=C(O)c1cccc(Nc2ncnc3ccc(Br)cc23)c1	24.9*	42.9*	0.8%	-0.3%
COc1cc(NC(=O)c2ccc(F)cc2)ccc1NC(=O)c1cc2ccccc2o1	6.1	-2.0	0.2%	-2.4%
O=C(Cc1cccs1)Nc1ccc(NC(=O)c2ccco2)cc1	23.6*	59.9*	nt	2.8%
O=c1oc(-c2ccccc2)nc2sc3c(c12)CCCC3	40.9*	123.8*	-4.3%	2.7%
CC(C)COc1ccc(C(=O)Nc2ccc(SC(F)F)cc2)cc1	24.1*	39.3	-15.7%	7.5%
O=C(Nc1ccc(C(=O)N2CCCC2)cc1)c1ccccc1Br	10.6*	35.2	1.3%	0.9%
Cc1ccc(SCCC(=O)OCC(=O)Nc2ccc(C(N)=O)cc2)cc1	nt	nt	1.2%	nt
COc1ccc(C(=O)Nc2cc(C(=O)c3ccccc3)c(C)oc2=O)cc1	10.5	29.4	-33.1%	-222.3%
N#C/C(=N\Nc1ccccc1F)C(=N)N1CCCCC1	51.0*	114.2*	-7.4%	-12.4%
C=C(C)C1CCC(C)C(OC(C)=O)C1 (centres undefined)	-7.2	-1.9	nt	nt
S=C(NCCSCc1c(Cl)cccc1Cl)Nc1ccccc1	4.3	11.7	-34.7%	-124.2%
c1ccc(CCNc2ncnc3c2cnn3-c2ccccc2)cc1	43.9*	66.4*	-67.2%	-48.9%
COc1ccc(OCCOc2ccccc2[N+](=O)[O-])cc1	38.7*	25.6	24.6%	-0.1%
CC1CCN(S(=O)(=O)c2cccc3cccnc23)CC1	-5.1	-3.5	-1.7%	-3.9%
Oc1nc(-c2ccc(Br)cc2)n2ccncc12	1.1	-2.7	-0.2%	-0.9%
SMILES	Cycloheximide cs	Shiga inhibitor	SARS PLP yeast	NS1 inh
Cc1ccc2oc(C(=O)N3CCN(c4cccc(C)n4)CC3)c(C)c2c1	27.0*	nt	-2.7%	-36.1%
CN(C)CCCNC(=O)N1c2ccccc2C=Cc2ccccc21	-3.2	-1.3	0.4%	17.2%
Cc1ccc(SC2=C(Sc3ccc(C)cc3)C(=O)c3ccccc3C2=O)cc1	28.4*	36.7*	-6.5%	4.7%
O=C(Nc1cccc(NC(=O)c2cccs2)c1)c1ccc2c(c1)OCCO2	22.6*	21.4*	-0.4%	1.5%
COc1ccccc1C(=O)Nc1ccc(NC(=O)c2ccco2)cn1	27.6*	89.9*	-6.7%	-54.3%
Cc1onc(-c2c(F)cccc2Cl)c1C(=O)Nc1nnc(C(F)(F)F)s1	-2.8	7.9	-11.3%	9.3%
Oc1[nH]c2ccccc2c1N=Nc1nc2ccccc2s1	35.4*	48.9*	-1.7%	-1.0%
Cc1ccc(N2CS(=O)(=O)/C(=C/N(C)C)C2=O)cc1	37.8*	77.3*	1.5%	5.1%
Cc1ccc(-c2cc(N)n(-c3ccc(F)cc3)n2)cc1	48.8*	67.0*	-0.8%	11.9%
O=C(CCCOc1ccc(Cl)cc1Cl)N1CCc2ccccc2C1	1.9	-0.6	-16.8%	10.9%
O=C(Nc1cc(C(F)(F)F)ccc1N1CCOCC1)C1CCCO1 (centres undefined)	nt	nt	2.2%	nt
